From the supplement of paper PMC6411743
± gives the standard deviation of the averaged measurements. The full data set covers some 5,400 targets. This sample favours those with the largest changes.

Compound: Nc1nc2c(ncn2[C@@H]2O[C@H](COP(=O)(O)OP(=O)(O)OP(=O)(O)O)[C@@H](O)[C@H]2O)c(=O)[nH]1 [guanosine triphosphate]
Assay: NP40-soluble protein abundance relative to vehicle (solubility fold change) (ratio); higher = more soluble protein in presence of GTP
How it was run: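 Jurkat crude lysate (Dounce-homogenised) was treated with eight concentrations from 0.1 to 10 mM for 10 min at room temperature, then 3 min at 37 °C. It was solubilised with 0.8% NP40 and benzonase (60 min, 4 °C) and ultracentrifuged, and the supernatant was TMT-labelled for LC-MS/MS. Intensities were vsn-normalised, and the value is the fold change against the NP40-processed vehicle per replicate, from three independent experiments.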

Sequence of UniProt Q99996 (Q99996 whole entry, one chain of several): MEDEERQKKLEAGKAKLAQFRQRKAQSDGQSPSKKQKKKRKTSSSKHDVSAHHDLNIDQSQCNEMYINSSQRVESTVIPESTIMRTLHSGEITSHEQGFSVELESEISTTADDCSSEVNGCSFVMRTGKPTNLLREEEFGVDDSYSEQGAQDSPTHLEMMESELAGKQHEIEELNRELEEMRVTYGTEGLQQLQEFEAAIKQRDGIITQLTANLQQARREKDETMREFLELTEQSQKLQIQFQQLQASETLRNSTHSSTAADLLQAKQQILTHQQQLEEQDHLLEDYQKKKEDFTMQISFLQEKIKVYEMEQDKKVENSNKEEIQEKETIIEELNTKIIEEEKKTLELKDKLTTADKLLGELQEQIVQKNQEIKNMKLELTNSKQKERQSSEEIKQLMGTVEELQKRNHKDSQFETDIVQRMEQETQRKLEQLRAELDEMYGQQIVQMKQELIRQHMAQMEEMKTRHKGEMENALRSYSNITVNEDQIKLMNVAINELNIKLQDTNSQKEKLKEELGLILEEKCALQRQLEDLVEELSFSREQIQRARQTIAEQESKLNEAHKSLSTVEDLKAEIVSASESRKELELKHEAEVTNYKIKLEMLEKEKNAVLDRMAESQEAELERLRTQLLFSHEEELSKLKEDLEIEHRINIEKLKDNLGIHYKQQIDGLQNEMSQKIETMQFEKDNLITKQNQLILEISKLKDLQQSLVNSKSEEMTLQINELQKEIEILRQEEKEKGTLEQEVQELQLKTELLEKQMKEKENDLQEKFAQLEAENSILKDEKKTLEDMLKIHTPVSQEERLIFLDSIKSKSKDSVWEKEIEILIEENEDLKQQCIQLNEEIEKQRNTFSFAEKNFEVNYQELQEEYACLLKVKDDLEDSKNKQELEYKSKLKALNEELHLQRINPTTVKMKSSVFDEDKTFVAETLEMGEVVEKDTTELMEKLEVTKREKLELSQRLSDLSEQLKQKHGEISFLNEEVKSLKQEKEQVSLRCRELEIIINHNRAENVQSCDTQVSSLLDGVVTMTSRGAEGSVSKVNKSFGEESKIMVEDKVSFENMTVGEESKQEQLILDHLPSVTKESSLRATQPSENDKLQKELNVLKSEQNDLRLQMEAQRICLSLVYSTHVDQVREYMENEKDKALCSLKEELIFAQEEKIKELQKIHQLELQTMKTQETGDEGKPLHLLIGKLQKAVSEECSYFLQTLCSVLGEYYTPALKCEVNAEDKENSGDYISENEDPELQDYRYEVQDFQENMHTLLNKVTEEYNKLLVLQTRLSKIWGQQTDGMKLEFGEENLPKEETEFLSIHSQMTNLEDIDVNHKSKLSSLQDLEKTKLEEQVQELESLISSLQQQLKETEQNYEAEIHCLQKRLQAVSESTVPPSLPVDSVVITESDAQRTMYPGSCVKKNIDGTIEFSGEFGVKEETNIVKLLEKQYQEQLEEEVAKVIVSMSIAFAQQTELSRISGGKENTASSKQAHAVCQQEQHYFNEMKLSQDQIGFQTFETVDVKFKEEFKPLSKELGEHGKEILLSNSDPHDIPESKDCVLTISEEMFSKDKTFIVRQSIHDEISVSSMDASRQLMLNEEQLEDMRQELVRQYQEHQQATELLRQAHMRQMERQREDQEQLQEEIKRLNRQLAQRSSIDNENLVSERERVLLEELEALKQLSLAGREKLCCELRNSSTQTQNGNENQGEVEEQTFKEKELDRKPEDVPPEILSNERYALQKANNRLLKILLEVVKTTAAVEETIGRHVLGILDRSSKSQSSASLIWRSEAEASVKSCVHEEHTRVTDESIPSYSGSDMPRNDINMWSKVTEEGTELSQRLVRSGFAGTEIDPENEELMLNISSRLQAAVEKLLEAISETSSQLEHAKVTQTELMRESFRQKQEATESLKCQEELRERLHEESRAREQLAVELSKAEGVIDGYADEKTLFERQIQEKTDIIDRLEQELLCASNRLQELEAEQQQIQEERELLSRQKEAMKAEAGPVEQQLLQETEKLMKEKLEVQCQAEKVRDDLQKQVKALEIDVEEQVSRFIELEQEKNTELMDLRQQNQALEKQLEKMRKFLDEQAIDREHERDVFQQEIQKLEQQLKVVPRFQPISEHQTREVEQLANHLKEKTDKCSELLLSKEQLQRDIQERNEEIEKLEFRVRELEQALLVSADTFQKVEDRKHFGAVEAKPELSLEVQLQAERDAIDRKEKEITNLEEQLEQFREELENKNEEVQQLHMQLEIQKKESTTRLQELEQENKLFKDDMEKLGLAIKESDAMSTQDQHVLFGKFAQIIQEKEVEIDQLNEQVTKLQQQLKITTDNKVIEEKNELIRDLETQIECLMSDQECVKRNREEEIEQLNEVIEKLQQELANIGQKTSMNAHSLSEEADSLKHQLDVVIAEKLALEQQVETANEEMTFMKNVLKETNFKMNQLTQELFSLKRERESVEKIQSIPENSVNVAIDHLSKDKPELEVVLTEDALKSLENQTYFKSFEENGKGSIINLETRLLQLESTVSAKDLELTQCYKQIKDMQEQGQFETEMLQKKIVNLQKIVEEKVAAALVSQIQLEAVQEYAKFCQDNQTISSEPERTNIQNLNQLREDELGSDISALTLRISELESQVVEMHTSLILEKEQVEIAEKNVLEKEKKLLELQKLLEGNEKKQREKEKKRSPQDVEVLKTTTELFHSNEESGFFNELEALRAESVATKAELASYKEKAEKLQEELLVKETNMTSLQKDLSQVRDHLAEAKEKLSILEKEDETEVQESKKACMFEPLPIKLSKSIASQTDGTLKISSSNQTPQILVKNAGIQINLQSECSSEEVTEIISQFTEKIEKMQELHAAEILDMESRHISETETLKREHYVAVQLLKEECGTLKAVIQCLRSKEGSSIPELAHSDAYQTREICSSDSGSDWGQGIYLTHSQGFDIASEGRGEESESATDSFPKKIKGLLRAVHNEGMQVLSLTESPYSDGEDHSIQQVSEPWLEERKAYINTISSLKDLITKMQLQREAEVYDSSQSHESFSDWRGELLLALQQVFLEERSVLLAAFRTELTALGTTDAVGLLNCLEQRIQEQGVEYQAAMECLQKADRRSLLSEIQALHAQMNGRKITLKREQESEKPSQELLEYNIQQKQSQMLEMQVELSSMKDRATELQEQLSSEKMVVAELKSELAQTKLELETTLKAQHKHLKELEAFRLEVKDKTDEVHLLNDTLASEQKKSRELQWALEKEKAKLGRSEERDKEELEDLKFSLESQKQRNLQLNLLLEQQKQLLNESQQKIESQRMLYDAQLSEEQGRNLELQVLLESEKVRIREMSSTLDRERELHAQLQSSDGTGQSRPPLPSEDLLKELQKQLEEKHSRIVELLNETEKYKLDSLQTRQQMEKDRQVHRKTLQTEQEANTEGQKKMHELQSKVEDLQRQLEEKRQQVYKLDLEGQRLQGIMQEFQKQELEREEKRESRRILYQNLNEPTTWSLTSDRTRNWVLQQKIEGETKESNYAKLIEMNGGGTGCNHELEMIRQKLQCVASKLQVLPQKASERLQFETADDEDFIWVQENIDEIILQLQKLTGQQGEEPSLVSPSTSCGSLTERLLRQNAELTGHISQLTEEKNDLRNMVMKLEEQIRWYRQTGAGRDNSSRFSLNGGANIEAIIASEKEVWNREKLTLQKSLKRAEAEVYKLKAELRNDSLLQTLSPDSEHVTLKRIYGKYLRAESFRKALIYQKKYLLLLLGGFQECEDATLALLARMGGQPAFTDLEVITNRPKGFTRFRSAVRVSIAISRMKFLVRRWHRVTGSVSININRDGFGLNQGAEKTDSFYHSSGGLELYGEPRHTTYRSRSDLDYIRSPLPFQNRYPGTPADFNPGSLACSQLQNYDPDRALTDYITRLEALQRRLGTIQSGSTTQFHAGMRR
Sequence of UniProt Q03013 (Q03013 whole entry, one chain of several): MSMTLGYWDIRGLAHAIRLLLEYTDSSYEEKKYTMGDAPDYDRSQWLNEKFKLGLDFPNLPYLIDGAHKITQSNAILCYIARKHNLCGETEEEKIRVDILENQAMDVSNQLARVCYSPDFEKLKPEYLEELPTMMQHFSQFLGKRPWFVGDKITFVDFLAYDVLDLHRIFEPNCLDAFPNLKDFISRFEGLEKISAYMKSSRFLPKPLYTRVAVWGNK
Sequence of UniProt P11802 (P11802 whole entry, one chain of several): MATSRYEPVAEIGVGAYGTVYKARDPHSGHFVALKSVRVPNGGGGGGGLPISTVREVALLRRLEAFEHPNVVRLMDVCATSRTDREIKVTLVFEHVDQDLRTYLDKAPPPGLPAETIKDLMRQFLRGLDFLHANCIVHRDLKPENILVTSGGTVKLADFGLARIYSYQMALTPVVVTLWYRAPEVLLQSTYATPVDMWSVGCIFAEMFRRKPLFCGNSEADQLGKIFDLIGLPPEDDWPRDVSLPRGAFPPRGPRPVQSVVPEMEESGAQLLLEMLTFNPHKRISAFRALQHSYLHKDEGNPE
Sequence of UniProt Q9UGP4 (Q9UGP4 whole entry, one chain of several): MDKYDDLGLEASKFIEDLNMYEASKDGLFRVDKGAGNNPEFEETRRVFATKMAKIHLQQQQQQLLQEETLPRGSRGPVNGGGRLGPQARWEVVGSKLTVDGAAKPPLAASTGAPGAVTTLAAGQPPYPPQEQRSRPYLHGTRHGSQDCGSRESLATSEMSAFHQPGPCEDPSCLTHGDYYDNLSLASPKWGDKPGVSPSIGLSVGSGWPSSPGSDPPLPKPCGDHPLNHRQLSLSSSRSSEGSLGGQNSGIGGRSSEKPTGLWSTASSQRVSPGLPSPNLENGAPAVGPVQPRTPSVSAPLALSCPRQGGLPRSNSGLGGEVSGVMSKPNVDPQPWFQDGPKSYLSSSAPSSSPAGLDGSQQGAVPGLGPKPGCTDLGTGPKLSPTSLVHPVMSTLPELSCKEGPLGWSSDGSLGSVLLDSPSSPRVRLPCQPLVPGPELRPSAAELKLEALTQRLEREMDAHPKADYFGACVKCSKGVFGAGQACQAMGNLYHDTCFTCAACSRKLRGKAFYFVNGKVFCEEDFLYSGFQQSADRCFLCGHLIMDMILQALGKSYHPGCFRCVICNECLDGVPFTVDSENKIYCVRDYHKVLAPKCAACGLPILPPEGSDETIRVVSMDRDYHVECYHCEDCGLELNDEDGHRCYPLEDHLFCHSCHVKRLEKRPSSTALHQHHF

Target	NP40-soluble protein abundance (concentration: 0.1mM)	NP40-soluble protein abundance (concentration: 0.5mM)	NP40-soluble protein abundance (concentration: 1mM)	NP40-soluble protein abundance (concentration: 2mM)	NP40-soluble protein abundance (concentration: 4mM)	NP40-soluble protein abundance (concentration: 6mM)	NP40-soluble protein abundance (concentration: 8mM)	NP40-soluble protein abundance (concentration: 10mM)
A0A5E8|Q99501|C9JFI0 (UniProt Q99501)	1.12 ± 0.09	1.17 ± 0.18	1.21 ± 0.1	1.3 ± 0.15	1.3 ± 0.086	1.37 ± 0.075	1.46 ± 0.035	1.38 ± 0.078
F8VTV8|F8VWX7|F8VYH9|P11802 (UniProt P11802)	0.977 ± 0.13	1.06 ± 0.048	0.999 ± 0.041	1.05 ± 0.071	1.06 ± 0.056	1.02 ± 0.049	0.995 ± 0.04	0.973 ± 0.015
F8VU90|Q9NYL4|Q9NYL4-2 (UniProt Q9NYL4)	0.972 ± 0.06	0.968 ± 0.052	1.04 ± 0.018	1.03 ± 0.065	1.05 ± 0.033	0.996 ± 0.078	0.922 ± 0.041	0.995 ± 0.065
A0A087WVC1|Q9BQ39 (UniProt Q9BQ39)	1.19 ± 0.051	1.25 ± 0.055	1.4 ± 0.089	1.89 ± 0.23	2.57 ± 0.26	3.29 ± 0.3	3.85 ± 0.56	4.45 ± 0.47
A0A0U1RRH6|O94880|O94880-2 (UniProt O94880)	1.05 ± 0.095	1.07 ± 0.14	1.15 ± 0.12	1.16 ± 0.065	1.34 ± 0.12	1.46 ± 0.096	1.65 ± 0.25	1.78 ± 0.25
A0A096LNZ9|A0A096LPJ4|P05161 (UniProt P05161)	0.9514 ± 0.0057	0.961 ± 0.023	0.899 ± 0.019	0.888 ± 0.02	0.869 ± 0.026	0.885 ± 0.035	0.83 ± 0.034	0.836 ± 0.034
A0A0A0MR85|Q03013 (UniProt Q03013)	1.08 ± 0.068	1.07 ± 0.067	1.04 ± 0.078	1.03 ± 0.14	0.929 ± 0.058	0.985 ± 0.071	1 ± 0.11	0.989 ± 0.14
C9JWC4|Q8NCD3|Q8NCD3-2|Q8NCD3-3 (UniProt Q8NCD3)	1.07 ± 0.053	1.12 ± 0.041	1.15 ± 0.069	1.18 ± 0.025	1.19 ± 0.15	1.18 ± 0.067	1.2 ± 0.055	1.13 ± 0.081
H0UI80|Q8IXH7|Q8IXH7-4|X6RLT1 (UniProt X6RLT1+Q8IXH7+H0UI80)	1.01 ± 0.017	0.973 ± 0.038	0.965 ± 0.024	0.968 ± 0.012	0.981 ± 0.011	0.978 ± 0.01	0.97 ± 0.039	0.95 ± 0.0096
G3V583|Q8N128|Q8N128-2 (UniProt Q8N128)	0.912 ± 0.089	0.928 ± 0.084	0.869 ± 0.13	0.94 ± 0.16	0.887 ± 0.16	0.861 ± 0.14	0.87 ± 0.1	0.902 ± 0.14
A0A087WU64|A6NMQ1|P09884 (UniProt P09884)	1.06 ± 0.025	1.07 ± 0.035	1.01 ± 0.047	1.02 ± 0.057	1.01 ± 0.033	0.994 ± 0.028	1.01 ± 0.051	0.973 ± 0.029
A0A0R4J2E2|Q9Y3T6|A0A0D9SG39|E5RHX3|E5RIK1|E5RIQ4 (UniProt Q9Y3T6)	0.88 ± 0.0067	0.877 ± 0.017	0.961 ± 0.019	0.923 ± 0.048	0.94794 ± 0.00022	0.908 ± 0.017	0.89 ± 0.034	0.9192 ± 0.0019
G3XAG1|Q96ME7|Q96ME7-3 (UniProt Q96ME7)	1.1 ± 0.013	1.17 ± 0.055	1.27 ± 0.04	1.445 ± 0.014	1.74 ± 0.059	1.88 ± 0.079	2.01 ± 0.13	2.17 ± 0.081
A0A087WTT6|P62273|P62273-2 (UniProt P62273)	0.92 ± 0.14	0.977 ± 0.14	1.16 ± 0.29	1.1 ± 0.19	0.953 ± 0.29	0.957 ± 0.27	0.663 ± 0.15	0.939 ± 0.29
A6NJD9|A8MVT4|A8MYK1|Q16540 (UniProt Q16540)	1.06 ± 0.1	1.11 ± 0.23	1.28 ± 0.22	1.29 ± 0.31	1.36 ± 0.41	1.14 ± 0.35	1.19 ± 0.32	1.2 ± 0.37
C9JRJ5|Q9UGP4 (UniProt Q9UGP4)	1.01 ± 0.054	1 ± 0.021	1 ± 0.043	0.955 ± 0.025	0.963 ± 0.031	0.962 ± 0.021	1.01 ± 0.038	0.965 ± 0.034
A0A0A0MRR7|P09234 (UniProt P09234)	1.06 ± 0.017	1.19 ± 0.068	1.25 ± 0.068	1.36 ± 0.052	1.33 ± 0.11	1.56 ± 0.097	1.71 ± 0.2	1.82 ± 0.24
B4DJL6|Q96SY0|B4DVT3|H3BRY6|Q96SY0-3|Q96SY0-4 (UniProt Q96SY0)	1.03 ± 0.049	1.03 ± 0.035	1.03 ± 0.064	1.07 ± 0.051	1.03 ± 0.058	1.09 ± 0.025	1.07 ± 0.086	1.05 ± 0.066
A0A0A6YYH1|H0YLI7|P59780|Q7Z6K5-2 (UniProt Q7Z6K5+P59780+H0YLI7)	1.04 ± 0.012	1.07 ± 0.045	1.06 ± 0.099	1.03 ± 0.044	0.986 ± 0.04	1.01 ± 0.076	0.989 ± 0.017	0.992 ± 0.049
B1AMU7|Q9Y3B2 (UniProt Q9Y3B2)	1.02 ± 0.037	1.07 ± 0.04	1.01 ± 0.056	1.1 ± 0.11	1.18 ± 0.11	1.22 ± 0.12	1.17 ± 0.062	1.18 ± 0.068
F8VXG7|Q99590|Q99590-2 (UniProt Q99590)	1.02 ± 0.064	1.13 ± 0.03	1.22 ± 0.025	1.26 ± 0.058	1.3 ± 0.042	1.31 ± 0.031	1.4 ± 0.1	1.42 ± 0.12
A0A0A0MTB8|Q8NI36 (UniProt Q8NI36)	1.1 ± 0.013	1.18 ± 0.047	1.2 ± 0.064	1.55 ± 0.056	2 ± 0.13	2.39 ± 0.2	2.33 ± 0.13	2.39 ± 0.3
A0A0A0MRF6|Q99996|Q99996-2|Q99996-3|Q99996-5|Q99996-6 (UniProt Q99996)	1.03 ± 0.014	1.05 ± 0.017	1.08 ± 0.049	1.1 ± 0.056	1.15 ± 0.09	1.14 ± 0.095	1.18 ± 0.14	1.12 ± 0.13
